Measured values reported in paper PMC4336329 (PLoS ONE, 2015).
The campaign covered roughly 310,000 compounds. About 14,000 (4.5%) showed an effect of 50% or more. The effect is printed as a negative number. The sample holds strong results, similar compounds and a random draw of the others, so the mix is not that of the screen.

Molecular target: human ether-à-go-go-related gene (hERG) potassium channel (human, UniProt Q12809)
Assay: primary screen, population patch clamp on CHO cells stably expressing hERG; higher = less effect of the substance
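Note: peak tail current of the secondary pulse compared with the same well before compound.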

human ether-à-go-go-related gene (hERG) potassium channel, sequence (Q12809 whole entry, looked up): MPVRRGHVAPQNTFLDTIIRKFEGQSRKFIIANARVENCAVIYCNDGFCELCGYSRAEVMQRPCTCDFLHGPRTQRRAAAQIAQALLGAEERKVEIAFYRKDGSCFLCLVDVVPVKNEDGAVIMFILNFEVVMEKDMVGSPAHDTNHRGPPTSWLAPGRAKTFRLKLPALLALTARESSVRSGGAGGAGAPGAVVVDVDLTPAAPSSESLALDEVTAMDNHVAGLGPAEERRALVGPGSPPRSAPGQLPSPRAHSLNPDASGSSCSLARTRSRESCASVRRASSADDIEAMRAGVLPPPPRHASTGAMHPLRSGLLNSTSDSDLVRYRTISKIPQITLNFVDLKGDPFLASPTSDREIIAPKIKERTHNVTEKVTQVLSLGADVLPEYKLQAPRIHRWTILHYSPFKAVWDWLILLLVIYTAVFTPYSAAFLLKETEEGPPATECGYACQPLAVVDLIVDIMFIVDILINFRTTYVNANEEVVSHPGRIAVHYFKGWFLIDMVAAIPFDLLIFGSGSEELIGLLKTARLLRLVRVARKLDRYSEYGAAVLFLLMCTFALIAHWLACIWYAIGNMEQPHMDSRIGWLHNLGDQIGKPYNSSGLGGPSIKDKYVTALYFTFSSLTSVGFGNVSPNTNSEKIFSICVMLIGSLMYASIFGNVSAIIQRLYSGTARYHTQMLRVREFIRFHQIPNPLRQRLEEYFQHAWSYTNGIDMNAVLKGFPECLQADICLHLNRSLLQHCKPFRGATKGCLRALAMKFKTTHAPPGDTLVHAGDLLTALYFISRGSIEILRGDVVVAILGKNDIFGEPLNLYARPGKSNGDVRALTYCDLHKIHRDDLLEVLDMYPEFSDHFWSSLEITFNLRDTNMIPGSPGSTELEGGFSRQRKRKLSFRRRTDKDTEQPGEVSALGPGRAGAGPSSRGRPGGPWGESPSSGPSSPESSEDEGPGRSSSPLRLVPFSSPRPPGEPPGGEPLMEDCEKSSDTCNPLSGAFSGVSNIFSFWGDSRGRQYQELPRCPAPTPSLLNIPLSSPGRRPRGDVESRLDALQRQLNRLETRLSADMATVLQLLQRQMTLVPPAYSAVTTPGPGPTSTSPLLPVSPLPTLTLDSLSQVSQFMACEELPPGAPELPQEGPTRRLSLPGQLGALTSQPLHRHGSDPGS

| Structure (SMILES) | hERG current change (%, negative = inhibition) at 10uM [%] |
| --- | --- |
| CCOc1ccc(S(=O)(=O)N(C)CC(=O)NCc2ccccn2)cc1Cl | -27.8 |
| Nn1c(COc2ccccc2F)nnc1SCC(=O)NC1CC1 | 0.387 |
| O=S(=O)(Cc1ccccc1)N1CCC(N2CCN(c3ccccc3)CC2)CC1 | -22.7 |
| CCOc1cc(CN2CCCC(N3CCN(c4ccc(F)cc4)CC3)C2)ccc1OC (stereo not drawn) | -62.7 |
| COc1ccc(S(=O)(=O)N2CCOCC2)cc1NC(=O)CSc1ccccc1 | -53.9 |
| c1ccc(Cn2c(NCc3ccco3)nc3ccccc32)cc1 | -51 |
| O=C(NC1CCS(=O)(=O)C1)/C(=C\c1ccco1)NC(=O)c1ccccc1 (stereo not drawn) | 1.36 |
| Cc1cc(SCC(=O)NCCC2=CCCCC2)nc2ccccc12 | -10.9 |
| O=C(Nc1ccc(S(=O)(=O)Nc2ncccn2)cc1)C12CC3CC(CC(C3)C1)C2 | 13.4 |
| COc1ccc(-n2cc(-c3ccccc3)c3c(NCCCN4CCOCC4)ncnc32)cc1 | -65 |
| CCCCn1c(=O)c(C(=O)Nc2ccccc2S(N)(=O)=O)c(O)c2ccccc21 | -12.3 |
| Nc1c(C(=O)NCCc2ccccc2)c2nc3ccccc3nc2n1CCN1CCOCC1 | -3.49 |
| CCN(CC(=O)NCc1ccc(Cl)cc1)C(=O)CSc1ccc(F)cc1 | -71.1 |
| Cc1ccc(S(=O)(=O)NCC(=O)N(CC(=O)NCc2ccco2)Cc2ccco2)cc1 | -23.5 |
| CC(C)(C)OC(=O)N1CCC(c2c(C(=O)N3CCN(C4CCCCC4)CC3)cnn2-c2ccccc2)CC1 | -54.7 |
| O=C(Nc1ccc(/C=C/c2nc3ccccc3o2)cc1)c1cccc(C(F)(F)F)c1 | 0.151 |
| O=C(NCc1ccncc1)c1ccc(Cl)c(S(=O)(=O)N2CCOCC2)c1 | 12.4 |
| COc1ccc(CNCC(O)COCc2cccs2)cc1 (stereo not drawn) | -60.8 |
| CCOC(=O)C1CCN(S(=O)(=O)c2ccc3c4c2CC(=O)N4CC(C)S3)CC1 (stereo not drawn) | -57.1 |
| CCOC(=O)C1CCCN(S(=O)(=O)c2ccc3c(c2)CC(C)N3C(=O)C2CC2)C1 (stereo not drawn) | 9.65 |
| Nc1nccnc1C(=O)OCC(=O)c1ccc[nH]1 | -0.119 |
| C=C[C@H]1CN2CC[C@H]1C[C@@H]2[C@@H](O)c1ccnc2ccccc12 | -57.1 |
| CCCCn1c(SCC(=O)Nc2cc(NC(=O)c3ccco3)ccc2C)nc2ccccc2c1=O | -8.62 |

| Structure (SMILES) | hERG current change (%, negative = inhibition) at 10uM [%] |
| --- | --- |
| COc1ccc(/C=C2\SC(=O)N(CC(=O)Nc3ccccc3O)C2=O)cc1OC | 9.72 |
| Nc1sc(-c2ccccc2)cc1C(=O)N/N=C/c1ccc(Cl)cc1 | 18.1 |
| Cc1csc(N2CCCC2c2nc3cc(C(F)(F)F)ccc3n2CCOCCO)n1 (stereo not drawn) | -69.1 |
| FC(F)(F)c1ccccc1NC(=S)NN=C1CCCCCC1 | 23.5 |
| CC1(C)CC(CC(=O)NC(=S)Nc2ccc([N+](=O)[O-])cc2)C(=O)O1 (stereo not drawn) | -21.2 |
| O=C(Nc1ccc(-n2cnnn2)cc1)C(c1ccccc1)c1ccccc1 | 8.56 |
| CN(C(=O)c1ccccc1C(=O)OCC(=O)Nc1ccccc1)c1ccccc1 | 0.655 |
| O=C(Nc1ccc(O)cc1)C1CCCN1S(=O)(=O)c1ccc(F)cc1 (stereo not drawn) | -1.44 |
| Cc1ccc(OCCNC(=O)CNC(=O)c2ccccc2Cl)cc1 | -3.58 |
| COc1ccc(C(=O)N2CCN(c3cccc(Cl)c3)CC2)cc1 | -36 |
| CCN(CC)CCC(C)OC(c1ccccc1)c1ccccc1.O=C(O)CC(O)(CC(=O)O)C(=O)O (stereo not drawn) | -52.2 |
| CC(=O)c1cnc(Oc2cc(Cl)ccc2Cl)nc1C | 0.763 |
| CN1CCN(Cc2cccc(Oc3ccccc3)c2)CC1 | -28.2 |
| Cc1[nH]c(-c2ccc(F)cc2)cc1C(=O)N1CCN(c2ccc(Cl)cc2)CC1 | -13.4 |
| CCOC(=O)C1(Cc2cccc(F)c2)CCN(C(=O)C2CCOCC2)CC1 | -15 |
| CCN1CCN(c2ccc(S(=O)(=O)N3CCCCC3)cc2NC(=O)c2cccc(Cl)c2)CC1 | -34.6 |
| CCOc1ccc(C(CC(=O)O)NC(=O)COc2ccccc2OC)cc1OC (stereo not drawn) | 26.4 |
| CC1=C(C(=O)Nc2ccccc2)C(c2ccc3c(c2)OCO3)C2=C(CCCC2=O)N1 (stereo not drawn) | -14.2 |
| Cc1ccc(CNC(=O)C2CC=CCC2C(=O)O)cc1 (stereo not drawn) | 16.3 |
| O=C(Nc1ncn[nH]1)c1cc(S(=O)(=O)Nc2cccc(C(F)(F)F)c2)ccc1Cl | 17.8 |
| Cl.NC(=O)c1c(NC(=O)Cc2ccccc2)sc2c1CCN(Cc1ccccc1)C2 | 7.96 |
| COCCN(C(=O)CCC(=O)Nc1ccccn1)C(C(=O)NC(C)C)c1ccc(Cl)cc1 (stereo not drawn) | -5.58 |
